Results filed as inconclusive are left out. The source made the active and inactive calls. The call rests on the fitted dose curve; in most records, active means well fitted curve in the direction sought with a large enough effect; inconclusive means small, poorly fitted or top-dose-only effect, or another doubt; inactive means no such curve, though single readings can be large; an effect the other way counts as inactive or inconclusive.
How the values were obtained:
[1] = Quantitative highthroughput screen to assess conditional lethalithy of NOMO1 cells grown in RPMI1640 with untreated serum (RPMI+s) (AID 1963876); conditions: NOMO1 AML cells in RPMI+serum, CellTiter-Glo viability, 48 h; series mostly up to 45.8 µM; further: nearly all actives have a fitted effect of over 35% in size
How it was run: (§1)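 Each medium arm—HPLM with 10% dialyzed FBS, or RPMI1640 with 5 mM glucose and 10% untreated or dialyzed FBS—was screened against an 11-point, 3-fold compound titration for 48 h at 37 °C, with CellTiter-Glo luminescence as endpoint.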

[2] = Quantitative highthroughput screen to assess conditional lethalithy of NOMO1 cells grown in RPMI1640 with dialyzed fetal bovine serum (RPMI+ds) (AID 1963877); conditions: NOMO1 in RPMI+dialyzed FBS viability, ATP luminescence, 48 h; series mostly up to 45.8 µM; further: nearly all actives have a fitted effect of over 30% in size
How it was run: as §1

[3] = Quantitative highthroughput screen to assess conditional lethalithy of NOMO1 cells grown in Human Plasma-Like Medium with dialyzed fetal bovine serum (HPLM+ds) (AID 1963878); conditions: NOMO1 AML cells in HPLM+ds, CellTiter-Glo viability, 48 h; series mostly up to 45.8 µM; further: nearly all actives have a fitted effect of over 35% in size
How it was run: as §1

[4] = Quantitative highthroughput screen to assess conditional lethalithy of P12 Ichikawa cells grown in Human Plasma-Like Medium with dialyzed fetal bovine serum (HPLM+ds) (AID 1963879); conditions: ATP luminescence, 48 h; Potency: viability; series mostly up to 45.8 µM; further: nearly all actives have a fitted effect of over 35% in size
How it was run: as §1

[5] = Quantitative highthroughput screen to assess conditional lethalithy of P12 Ichikawa cells grown in RPMI1640 with dialyzed fetal bovine serum (RPMI+ds) (AID 1963880); conditions: ATP luminescence, 48 h; Potency: P12-Ichikawa viability; series mostly up to 45.8 µM; further: nearly all actives have a fitted effect of over 35% in size
How it was run: as §1

[6] = Quantitative highthroughput screen to assess conditional lethalithy of P12 Ichikawa cells grown in RPMI1640 with untreated serum (RPMI+s) (AID 1963881); conditions: ATP luminescence, 48 h; Potency: viability; series mostly up to 45.8 µM; further: nearly all actives have a fitted effect of over 35% in size
How it was run: as §1

[7] = Quantitative highthroughput screen to assess conditional lethalithy of SEM cells grown in Human Plasma-Like Medium with dialyzed fetal bovine serum (HPLM+ds) (AID 1963882); conditions: SEM B-ALL cells in HPLM+ds, CellTiter-Glo viability, 48 h; series mostly up to 45.8 µM; further: nearly all actives have a fitted effect of over 35% in size
How it was run: as §1

[8] = Quantitative highthroughput screen to assess conditional lethalithy of SEM cells grown in RPMI1640 with unreated serum (RPMI+s) (AID 1963883); conditions: SEM B-ALL cells, CellTiter-Glo viability, 48 h; series mostly up to 45.8 µM; further: nearly all actives have a fitted effect of over 35% in size
How it was run: as §1

[9] = Quantitative highthroughput screen to assess conditional lethalithy of SEM cells grown in RPMI1640 with dialyzed fetal bovine serum (RPMI+ds) (AID 1963884); conditions: SEM B-ALL cells, RPMI+dialyzed FBS, CellTiter-Glo viability, 48 h; series mostly up to 45.8 µM; further: nearly all actives have a fitted effect of over 35% in size
How it was run: as §1

Measured: Potency
Potency means the concentration at half of the fitted maximal effect.

COC(=O)[C@]12CCC(C)(C)C[C@@H]1[C@@H]1C(=O)C=C3[C@@]4(C)C=C(C#N)C(=O)C(C)(C)[C@@H]4CC[C@@]3(C)[C@]1(C)CC2
active: [1] 9.35 µM | [2] 8.33 µM | [3] 9.35 µM | [4] 9.35 µM | [5] 8.33 µM | [6] 9.35 µM | [7] 7.43 µM | [8] 9.35 µM | [9] 6.62 µM

O=C(C=Cc1ccc(CN(CCO)CCc2c[nH]c3ccccc23)cc1)NO
active: [1] 0.59 µM | [2] 0.743 µM | [3] 0.59 µM | [4] 0.418 µM | [5] 0.418 µM | [6] 0.332 µM | [7] 0.264 µM

O=C(O)C=Cc1ccc(Cn2ccnc2)cc1
not listed: [9]
inactive: all other assays above

OC[C@H]1O[C@@H](n2cnc3c2NC=NC[C@@H]3O)C[C@H]1O
not listed: [8] | [9]
inactive: all other assays above

Nc1ncnc2c1ncn2[C@@H]1O[C@@H](CO)[C@H](O)[C@H]1O
not listed: [7] | [8] | [9]
inactive: all other assays above

O=C1NC(=O)C(=Cc2ccc(-c3ccc(F)cc3)o2)S1
inactive: all assays above

Cn1cc(C=C2C(=O)Nc3cccnc32)c2ccccc21
active: [1] 7.43 µM | [2] 9.35 µM | [4] 9.35 µM
inactive: [3]

O=c1ccc2ccc(O)c(O)c2o1
inactive: [1] | [2] | [3]

Reference: PubChem BioAssay (NCATS)
